# Experimental data: PubChem BioAssay (Tox21)
# Results filed as inconclusive are left out. Active and inactive are the calls of the source. Calls follow the shape of the dose curve; as a rule, active = well fitted cell-killing curve with a large enough effect in the repeat runs; inconclusive = weak or mixed curves, or effect the other way; inactive = flat fitted curve, though single readings scatter.
# Test: cAMP Responsive Elements (CRE) small molecule agonists, cell-based qHTS assay: qHTS cell viability counter screen (AID 2060914);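 also: viability read after 3 h of compound exposure; nearly all actives have a fitted effect of over 50% in size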
# Settings: CRE-bla HEK293T viability, CellTiter-Glo luminescence, 5 h; series mostly up to 92.4 µM; activity change, negative = cytotoxicity: at the top concentration
# Source text: National Center for Advancing Translational Sciences [NCATS]
# Division of Preclinical Innovation [DPI]
# U.S. Environmental Protection Agency [EPA]
# National Institutes of Environmental Health Sciences [NIEHS]
# National Toxicology Program [NTP]
# U.S. Food and Drug Administration [FDA]
# CREB (cyclic-AMP Responsive Element Binding Protein) is a cellular transcription factor. It binds to certain DNA sequences called cAMP Responsive Elements (CRE) and regulates the transcription of the genes. […] This cell line can be used to find agonists/antagonists of the cyclic AMP signaling pathway. The activation of the report gene under culture conditions can be detected by fluorescence intensity. This cell line has been used to screen the Tox21 10K compound library to identify agonists that induce oxidative stress. The cytotoxicity of the Tox21 compound library against the CRE-bla cell line was tested in parallel by measuring the cell viability using CellTiter-Glo assay (Promega, Madison, WI) in the same wells.
# Tox21 Assay Protocol Summary:
# CRE-bla Hek 293T cells were suspended in assay medium (DMEM containing 10% dialyzed FBS, 0.1 mM NEAA, 1 mM sodium pyruvate and 25 mM HEPES) and dispensed at 2,000 cells/5 uL /well into 1536-well black wall/clear bottom plates using a Multidrop Combi (ThermoFisher Scientific, Waltham, MA) dispenser. After the assay plates were incubated at 37 C/5% CO2 for 18 hrs, 23 nL of compounds dissolved in DMSO, positive controls or DMSO only was transferred to the assay plate by a pintool workstation (Kalypsys, San Diego, CA). After the plates were incubated at 37 C/5% CO2 for 3 hrs, 1 uL of LiveBLAzer B/G FRET substrate (Invitrogen, Carlsbad, CA) was added to each well using Bioraptr Flying Reagent Dispenser (FRD, Aurora Discovery, San Diego, CA). The plates were incubated at room temperature for 2 h, then fluorescence intensities were measured using an Envision plate reader (PerkinElmer, Shelton, CT) at Excitation 405nm, Emission 460nm and 530nm. The % activity was determined from the ratio of 460nm/530nm. For cell viability readout that measures cytotoxicity, 4 uL /well of CellTiter-Glo reagent was added into the assay plates using Bioraptr FRD. After 30 min incubation at room temperature, the luminescence intensity in the assay plates was measured using a ViewLux (PerkinElmer, Shelton, CT) plate reader.
# % is scaled to controls: 0 for no effect and ±100 for the full control effect.
SMILES,"activity change, negative = cytotoxicity",Potency
CC(=O)O[C@@]12CO[C@@H]1C[C@H](O)[C@@]1(C)C(=O)[C@H](O)C3=C(C)[C@@H](OC(=O)[C@H](O)[C@@H](NC(=O)OC(C)(C)C)c4ccccc4)C[C@@](O)([C@@H](OC(=O)c4ccccc4)[C@H]21)C3(C)C,4.31% [at 42.5 µM] (inactive),
NCc1cccc(CN)c1,,inactive
c1ccc(CCCc2ccccn2)cc1,10% (inactive),
O=C(O)Cc1ccc(-c2ccccc2)cc1,-6.49% [at 42.5 µM] (inactive),
COc1cc(OC)c(C(=O)CCCN2CCCC2)c(OC)c1,,inactive
Clc1ccccc1C(c1ccccc1)(c1ccccc1)n1ccnc1,2.03% [at 42.5 µM] (inactive),
CCCC(O)C(CC)CO (stereo not given),,inactive
COc1ccc(C(=O)c2ccc(C)cc2)c(O)c1,-11.1% (inactive),
Nc1nccs1,-1.11% (inactive),
CCn1cc(C(=O)O)c(=O)c2ccc(C)nc21,,inactive
O=C1c2ccccc2C(=O)C1c1ccc2cc(S(=O)(=O)O)cc(S(=O)(=O)O)c2n1,-16.6% (inactive),
Oc1cccc(-c2c3nc(c(-c4cccc(O)c4)c4ccc([nH]4)c(-c4cccc(O)c4)c4nc(c(-c5cccc(O)c5)c5ccc2[nH]5)CC4)C=C3)c1,0.308% [at 42.5 µM] (inactive),
CC1=C2[C@H](/C=C(\C)C(=O)O)CC[C@@H](C)[C@H]2CC1,0.296% (inactive),
CC(C)(C)CC(C)(C)c1ccc(Nc2ccc(C(C)(C)CC(C)(C)C)cc2)cc1,6.62% [at 8.39 µM] (inactive),
CC(=O)C1C(=O)C=C(C)OC1=O (stereo not given),0.841% (inactive),
C=C(C)C(=O)NCCC[N+](C)(C)C,0.0496% (inactive),
N#Cc1cscn1,-3.18% (inactive),
COc1ccc2nc(S(=O)Cc3ncc(C)c(OC)c3C)[nH]c2c1 (stereo not given),,inactive
COCc1nnc(-c2ccc[n+]([O-])c2)n1-c1c(Cl)c(Cl)cc2[nH]c(=O)c(=O)[nH]c12,7.63% (inactive),
O=C(O)CCc1nc2ccccc2[nH]1,-8.11% [at 42.5 µM] (inactive),

SMILES,"activity change, negative = cytotoxicity",Potency
Oc1ccc2c(c1)OC[C@@H](N1CCC(O)(c3ccc(F)cc3)CC1)[C@H]2O,1.42% [at 42.5 µM] (inactive),
CC(C)=CCOc1ccc(/C=C/C(=O)c2ccc(OCC=C(C)C)cc2OCC(=O)O)cc1,19.1% [at 42.5 µM] (inactive),
O=C1NC(c2ccccc2)(c2ccccc2)C(=O)N1COP(=O)(O)O,-0.0544% [at 42.5 µM] (inactive),
CC(COc1ccc(C(C)(C)C)cc1)OS(=O)OCCCl (stereo not given),23.7% (inactive),
O=C(O)COCC(=O)O,5.92% (inactive),
CCOC(=O)[C@H](CCc1ccccc1)N[C@H]1CS[C@H](c2cccs2)CN(CC(=O)O)C1=O,5.08% [at 42.5 µM] (inactive),
O=C(O)CCC(=O)O,,inactive
Nc1ccc(S(=O)(=O)NCc2ccccc2)cc1,-8.83% [at 42.5 µM] (inactive),
CC(=O)c1ccc(O)cc1,,inactive
CC(=O)CC(C)(C)O,,inactive
O=c1[nH]cc(F)c(=O)[nH]1,,inactive
CC1=NN(c2ccc(C(=O)O)cc2)C(=O)C1,7.89% (inactive),
O=C(Nc1ccc2c(O)c(N=Nc3ccc(N=Nc4ccc(S(=O)(=O)O)cc4)cc3)c(S(=O)(=O)O)cc2c1)c1ccccc1,-6.88% (inactive),
CS(=O)(=O)CCNCc1ccc(-c2ccc3ncnc(Nc4ccc(OCc5cccc(F)c5)c(Cl)c4)c3c2)o1,2.41% [at 42.5 µM] (inactive),
Cc1ncc(COP(=O)(O)O)c(C=O)c1O,18.4% [at 42.5 µM] (inactive),
C[C@H]1[C@H](NC(=O)/C(=N/OC(C)(C)C(=O)O)c2csc(N)n2)C(=O)N1S(=O)(=O)O (stereo in doubt),-8.38% [at 42.5 µM] (inactive),
CC[C@H](C)[C@H](N)C(=O)O,11% [at 42.5 µM] (inactive),
O=C(CCCN1CCN(c2ccc(F)cc2)CC1)NC1c2ccccc2CSc2ccccc21 (stereo not given),1.37% [at 42.5 µM] (inactive),
CC[C@@H](CO)NCCN[C@@H](CC)CO,-2.55% [at 42.5 µM] (inactive),
O=C(O)c1c(O)c(-c2ccccc2)nc2ccccc12,2.17% [at 42.5 µM] (inactive),
